These results are taken from PubChem BioAssay AID589 (National Center for Advancing Translational Sciences (NCATS), 2007).

Hit rate of the full screen: of about 59,000 compounds, about 6,200 (11%) were called active. Not shown: some 9% with an inconclusive outcome. No stated cut-off is given here; in the data, active means max dye-equivalent concentration above about 10 nM; inconclusive means mostly about 1.1 nM to 9.6 nM; inactive means weaker than that. What follows is part of a selection rich in actives, with near analogues and random picks from the rest.

The nature of this experiment: qHTS Assay for Spectroscopic Profiling in 4-MU Spectral Region. As to conditions: compound autofluorescence, 340/450 nm, 4-MU equivalents; hits give high values. The method, boiled down: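 Compounds in 100 mM Tris, pH 8.0, sat 15 min at room temperature before fluorescence was read at 340 nm excitation/450 nm emission; a per-plate six-point 4-MU standard curve converted signals to dye-equivalent concentration at each compound concentration.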
In general terms: Quantitative high-throughput screening tests each substance at several concentrations.
In the case of `Cc1nc(C)c(C(=O)Nc2ccc(C)c(F)c2)o1`, the max dye-equivalent concentration entry is “inactive”.
Regarding `COc1cc(C(=O)Nc2oc(-c3ccccc3)c(-c3ccccc3)c2C#N)cc(OC)c1OC`, the max dye-equivalent concentration is 11 nM (active).
As to `CC(=O)Nc1ccc(-c2cn3cccnc3n2)cc1`, the max dye-equivalent concentration was 6100 nM (active).
The entry for `Cc1ccc(/C(=C/CN2CCCC2)c2ccccn2)cc1` is “inactive”; for `c1ccc(-c2cn3cccnc3n2)cc1` it is 5100 nM (active); for `CCOC(=O)c1cc(C)sc1NC(=O)C1CCC1` it is “inactive”.
Next, `O/N=C1\CC2(Cc3nonc31)OCCO2`: “inactive”; `CCOC(=O)c1c(NC(=O)CSc2nnc(C)c(=O)[nH]2)sc2c1CCC2`: “inactive”; `C(=C\c1ccccc1)/CSc1nnc(-c2cccnc2)n1Cc1ccco1`: “inactive”.
`CCOc1ccccc1C1C(C(=O)OC)=CN(C)C=C1C(=O)OC`: the max dye-equivalent concentration was 10000 nM (active).
Next, `CC1Cc2ccccc2N1C(=O)Cn1cnc2ccccc2c1=O` (configuration not stated): “inactive”.
As for `Cc1cc(C)n2nc(C(=O)Oc3ccc4c(c3)OCO4)nc2n1`, the max dye-equivalent concentration result is “inactive”.
Regarding `Cc1ccc2nc(S(=O)(=O)O)[nH]c2c1`, the max dye-equivalent concentration result is “inactive”.
Turning to `O=C(COc1ccc2c3c(c(=O)oc2c1)CCC3)NC1CCCCC1`, the max dye-equivalent concentration was 64 nM (active).
Next, `O=C(Nc1ccn(Cc2ccc(F)cc2)n1)c1ccncc1`: “inactive”; `CN(C)/C=C/c1c(C#N)c(=O)ncn1Cc1ccccc1`: “inactive”.
Next, `Cc1ccc(-c2c3c(=O)n(C)c(=O)n(C)c3cn2-c2ccccc2O)cc1`: “inactive”; `COc1ccc(N2CCN(C(c3cc4ccc(C)cc4[nH]c3=O)c3nnnn3C3CCCC3)CC2)cc1` (configuration not stated): “inactive”; `COc1ccc(Oc2ncc3nc(-c4ccc(F)cc4)c(=O)n(C)c3n2)cc1`: “inactive”.
The entry for `Cn1c(=O)n(C)c(=O)n(CC(=O)N2CCCCC2)c1=O` is “inactive”; for `COc1ccccc1N1CCN(Cc2nnnn2CCc2ccccc2)CC1` it is “inactive”.
As for `Cc1cc(=O)n2nc(N3CCCC(C(=O)N4CCN(C)CC4)C3)sc2n1` (configuration not stated), the max dye-equivalent concentration result was “inactive”.
Next, `O=C(CCCn1c(SCC(=O)c2ccc(F)cc2)nc2ccccc2c1=O)NCc1ccco1`: “inactive”; `c1coc(CNc2ncnc3ccccc23)c1`: “inactive”.
Next, `CCc1c(C)nc2ncnn2c1N1CCC(C(=O)NCc2ccc3c(c2)OCO3)CC1`: “inactive”.
The figure for `COc1ncc2nc(-c3ccc(Cl)cc3)c(=O)n(C)c2n1` is 27 nM (active); for `CC1=C(C(=O)Nc2ccccc2)C(c2cccs2)C(C#N)=C(SCC#N)N1` (configuration not stated) it is “inactive”.
For `Cc1cc2ccccc2n2c(SCC(=O)N3CCN(C(=O)c4ccco4)CC3)nnc12`, the max dye-equivalent concentration entry was “inactive”.
Next, `Cn1nc(-c2ccc(N3CCOCC3)c(NC(=O)c3ccccc3)c2)c2ccccc2c1=O`: “inactive”; `COC(=O)NC1(C(F)(F)F)NC(=O)N(C2CCCCC2)C1=O` (configuration not stated): “inactive”.
The entry for `Cc1cc(C)c2[nH]c(=O)c(C(c3nnnn3Cc3ccc4c(c3)OCO4)N3CCCC3)cc2c1` (configuration not stated) is “inactive”.
The entry for `COc1ccccc1CNC(=O)C1CCN(c2nc3ccccc3o2)CC1` is “inactive”; for `CCOc1cc(CN2CCN(C(=O)CC(C)C)CC2)ccc1OC` it is “inactive”; for `O=C(NCc1ccco1)c1cc(-c2cccnc2)nc2ccc(Cl)cc12` it is “inactive”.
As for `CC(C)(C)c1nc(NCC2CCCO2)c2nnn(Cc3ccccc3)c2n1` (configuration not stated), the max dye-equivalent concentration result is “inactive”.
Next, `CC(NC(=O)CSc1nc2c(cc1C#N)CN(C)CC2)c1ccccc1` (configuration not stated): 22 nM (active).
`C=CCn1c(SCC(=O)NC23CC4CC(CC(C4)C2)C3)nc(O)cc1=O`: the max dye-equivalent concentration result is “inactive”.
The entry for `CNc1ncnc2ccc(-c3cccc(NS(C)(=O)=O)c3)cc12` is “inactive”.
For `N#CC(C(N)=O)=C1CCC2(CC1)OCCCCO2`, the max dye-equivalent concentration result is “inactive”.
With `Cc1cccc(CNc2cc(-c3ccccc3Cl)ncn2)c1`, the max dye-equivalent concentration result was “inactive”.
In the case of `CCOC(=O)c1cc2occc2n1CC(=O)NC1CCC(C)CC1` (configuration not stated), the max dye-equivalent concentration entry is “inactive”.
Regarding `Cn1cccc1C(=O)Nc1nccs1`, the max dye-equivalent concentration entry is “inactive”.
The figure for `COc1cccc(Cn2c(=O)c(CCc3ccccc3)nc3cnc(N(C)C)nc32)c1` is 22 nM (active); for `CCOC(=O)C1CCN(C(=O)CC2C(=O)N(Cc3ccccc3)C(C)c3nc4ccccc4n32)CC1` (configuration not stated) it is “inactive”; for `O=C(CSc1nnc(-c2ccco2)n1CC1CCCO1)c1ccccc1` (configuration not stated) it is “inactive”.
The entry for `CS(=O)(=O)N1CCCC(C(=O)N2CCOCC2)C1` (configuration not stated) is “inactive”; for `CC1CCc2c(sc(NC(=O)c3ccc(Cn4cc(Br)cn4)o3)c2C(N)=O)C1` (configuration not stated) it is 100 nM (active); for `CN(CCC#N)c1ncnc2scc(-c3ccccc3)c12` it is “inactive”.
`CCC(=O)c1ccc(OCC(O)CN2CC(C)OC(C)C2)cc1` (configuration not stated): the max dye-equivalent concentration entry was “inactive”.
`O=C(CSc1nnc(-c2ccco2)o1)NCC(=O)c1ccccc1`: the max dye-equivalent concentration result is “inactive”.
The entry for `COc1ccc(C(=O)N2CCC3(CC2)CCN(c2ccccn2)CC3)cc1` is “inactive”.
The entry for `Cc1ccc(C(=O)NCC(=O)O)cc1S(=O)(=O)N1CCCCC1` is “inactive”; for `Cc1c(C)c2cc3c4c(oc3c(C)c2oc1=O)CCCC4` it is 30 nM (active).
On to `S=c1[nH]nc(SCc2ccccc2Cl)c2[nH]cnc12`, for which the max dye-equivalent concentration result is “inactive”.
As to `CNC(=O)c1ccc2nc(NC(C)=O)sc2c1`, the max dye-equivalent concentration result was “inactive”.
Regarding `Cc1ccc(S(=O)(=O)NCC(=O)N(CC(=O)NC2CCCCC2)Cc2ccco2)cc1`, the max dye-equivalent concentration entry is “inactive”.
On to `C/C(O)=C\c1nc(=O)c2c(C)cc(C)nc2n1-c1ccccc1`, for which the max dye-equivalent concentration was 43 nM (active).
